# Several values for one entry are separate records, joined by “and”; a condition that tells them apart may be missing. Identical values can stand only once. Records with an inconclusive call do not appear. The source holds several records for some structures; these can differ, active in one and inactive in another. Activity calls are given as the source filed them. The calls were made as follows, unless noted: active = hit-call score of the fitted dose curve at least 0.9, where 1 is the maximum; inactive = score below 0.9.
# Key:
# [1] = target: bovine Estrogen Receptor (ER), ESR1 (gene 407238) (UniProt P49884); experiment: NVS_NR_bER: NovaScreen (NVS) Nuclear Receptor Binding Assay for bovine Estrogen Receptor (ER) (AID 2283345; active = hit-call score of the fitted dose curve at least 0.9, where 1 is the maximum;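 also: actives lower the bound radioligand count which means they displace the ER ligand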)
# Sequence of bovine Estrogen Receptor (ER), ESR1 (gene 407238) (P49884 whole entry, looked up): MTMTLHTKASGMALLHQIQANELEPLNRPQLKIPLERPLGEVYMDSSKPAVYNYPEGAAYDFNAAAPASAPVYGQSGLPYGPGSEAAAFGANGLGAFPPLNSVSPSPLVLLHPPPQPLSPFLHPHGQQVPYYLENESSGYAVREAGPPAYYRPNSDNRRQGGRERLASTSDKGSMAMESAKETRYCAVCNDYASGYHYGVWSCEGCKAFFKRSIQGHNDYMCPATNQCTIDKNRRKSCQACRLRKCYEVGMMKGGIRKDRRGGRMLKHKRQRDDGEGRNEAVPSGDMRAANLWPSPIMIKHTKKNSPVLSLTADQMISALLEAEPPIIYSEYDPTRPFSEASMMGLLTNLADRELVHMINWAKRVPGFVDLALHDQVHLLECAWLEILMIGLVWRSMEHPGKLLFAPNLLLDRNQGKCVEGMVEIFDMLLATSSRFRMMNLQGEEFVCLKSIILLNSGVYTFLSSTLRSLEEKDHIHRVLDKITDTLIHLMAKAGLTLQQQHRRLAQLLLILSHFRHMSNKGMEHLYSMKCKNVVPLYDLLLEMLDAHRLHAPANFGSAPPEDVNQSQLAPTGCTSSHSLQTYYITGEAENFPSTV
# Outline: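 Bovine uterine membranes; tritiated or iodinated radioligand; competitive displacement; 18 h; scintillation read; DMSO negative control; 25 uM duplicates, then concentration series for actives.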
# [2] = target: Estrogen receptor (Homo sapiens) (UniProt P03372); experiment: OT_ER_ERaERa_1440: Odyssey Thera (OT) 24-hour HEK293T Protein-Complementation Assay for Estrogen Receptor-alpha/-alpha Homodimer (AID 2283349; active = hit-call score of the fitted dose curve at least 0.9, where 1 is the maximum;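 also: hits raise fluorescence above DMSO for agonists and antagonists alike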)
# Sequence of Estrogen receptor (Homo sapiens) (P03372 whole entry, looked up, the tested form may be a part): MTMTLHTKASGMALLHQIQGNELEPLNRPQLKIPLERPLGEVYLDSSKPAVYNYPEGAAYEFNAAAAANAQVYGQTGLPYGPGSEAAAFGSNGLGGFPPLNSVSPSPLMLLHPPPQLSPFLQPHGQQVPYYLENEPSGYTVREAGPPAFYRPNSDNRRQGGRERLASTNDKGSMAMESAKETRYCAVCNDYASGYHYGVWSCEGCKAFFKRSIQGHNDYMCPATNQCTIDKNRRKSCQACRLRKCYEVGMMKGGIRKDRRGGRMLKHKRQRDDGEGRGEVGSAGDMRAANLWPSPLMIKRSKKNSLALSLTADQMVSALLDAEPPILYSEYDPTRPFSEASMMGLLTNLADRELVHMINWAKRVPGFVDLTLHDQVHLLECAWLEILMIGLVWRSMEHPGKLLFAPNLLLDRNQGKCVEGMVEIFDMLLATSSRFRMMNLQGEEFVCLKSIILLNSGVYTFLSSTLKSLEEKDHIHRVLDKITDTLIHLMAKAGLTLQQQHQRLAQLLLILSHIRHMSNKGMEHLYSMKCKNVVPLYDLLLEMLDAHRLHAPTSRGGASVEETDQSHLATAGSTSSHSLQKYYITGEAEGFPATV
# Outline: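 Readout is the rise in mean fluorescence from reporter fragment complementation when ERα LBD (aa 310-547) units dimerize in HEK293T cells. Measured 24 h after dosing and analysed as increase over DMSO control.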
# [3] = target: Estrogen receptor (Homo sapiens) (UniProt P03372); experiment: OT_ER_ERaERa_0480: Odyssey Thera (OT) 8-hour HEK293T Protein-Complementation Assay for Estrogen Receptor-alpha/-alpha Homodimer (AID 2283351; active = hit-call score of the fitted dose curve at least 0.9, where 1 is the maximum;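 also: rise in fluorescence from reassembled reporter fragments on ERα LBD homodimer in nucleus or whole cell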)
# Outline: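 Binding reporter in which dimerisation of ERα LBD (aa 310-547) fusions reconstitutes a fluorescent reporter in HEK293T cells. Compounds incubated 8 h; mean fluorescence intensity increase versus DMSO scored.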
# [4] = target: Estrogen receptor (Homo sapiens) + Estrogen receptor beta (Homo sapiens) (UniProt P03372+Q92731); experiment: OT_ER_ERaERb_1440: Odyssey Thera (OT) 24-hour HEK293T Protein-Complementation Assay for Estrogen Receptor-alpha/-beta Homodimer (AID 2283356; active = hit-call score of the fitted dose curve at least 0.9, where 1 is the maximum;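 also: heteromer of ER alpha and ER beta binding domains; hits raise reporter fluorescence and both agonists and antagonists give an increase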)
# Sequence of Estrogen receptor (Homo sapiens) + Estrogen receptor beta (Homo sapiens) (P03372 whole entry, looked up, the tested form may be a part): as above
# Sequence of Estrogen receptor (Homo sapiens) + Estrogen receptor beta (Homo sapiens) (Q92731 whole entry, looked up, the tested form may be a part): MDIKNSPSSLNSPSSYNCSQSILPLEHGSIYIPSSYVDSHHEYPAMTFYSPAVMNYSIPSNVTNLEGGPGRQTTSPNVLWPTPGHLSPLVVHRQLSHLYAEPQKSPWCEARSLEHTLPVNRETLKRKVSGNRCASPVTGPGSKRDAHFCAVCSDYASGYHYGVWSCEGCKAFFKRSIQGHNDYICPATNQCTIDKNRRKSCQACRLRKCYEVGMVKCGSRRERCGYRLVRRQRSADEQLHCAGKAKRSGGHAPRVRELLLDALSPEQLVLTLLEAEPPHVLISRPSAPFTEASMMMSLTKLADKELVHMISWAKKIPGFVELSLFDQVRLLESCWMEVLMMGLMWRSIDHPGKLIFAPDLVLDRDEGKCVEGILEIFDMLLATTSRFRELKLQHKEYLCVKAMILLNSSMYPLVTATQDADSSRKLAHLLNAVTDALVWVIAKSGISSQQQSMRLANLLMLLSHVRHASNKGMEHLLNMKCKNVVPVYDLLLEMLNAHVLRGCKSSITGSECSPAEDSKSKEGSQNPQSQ
# Outline: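 24 h exposure; HEK293T PCA cells with ERα/ERβ LBD fragments; signal rise in nuclear or whole-cell fluorescence over vehicle.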
# [5] = target: Estrogen receptor (Homo sapiens) (UniProt P03372); experiment: OT_ERa_GFPERaERE_0480: Odyssey Thera (OT) 8-hour HeLa Transcription Induction Assay for Estrogen Receptor (AID 2283381)
# Outline: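 Cells (HeLa) receive compound; after 8 h, reporter fluorescence is imaged and quantified by high-content analysis. Gain-of-signal relative to DMSO gives the endpoint.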
# [6] = target: Estrogen receptor (Homo sapiens) (UniProt P03372); experiment: OT_ERa_GFPERaERE_0120: Odyssey Thera (OT) 2-hour HeLa Transcription Induction Assay for Estrogen Receptor (AID 2283382; active = hit-call score of the fitted dose curve at least 0.9, where 1 is the maximum)
# Outline: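 Measures ESR1 pathway reporter gain-of-signal in HeLa cells after a 2-hour treatment, detected as fluorescent protein induction by microscopy, DMSO as baseline.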
# [7] = target: human Dopamine Transporter (DAT), SLC6A3 (gene 6531) (UniProt Q01959); experiment: NVS_TR_hDAT: NovaScreen (NVS) Transporter Assay for human Dopamine Transporter (DAT) (AID 2283374; active = hit-call score of the fitted dose curve at least 0.9, where 1 is the maximum;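 also: activity means loss of bound radioligand signal relative to DMSO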)
# Sequence of human Dopamine Transporter (DAT), SLC6A3 (gene 6531) (Q01959 whole entry, looked up): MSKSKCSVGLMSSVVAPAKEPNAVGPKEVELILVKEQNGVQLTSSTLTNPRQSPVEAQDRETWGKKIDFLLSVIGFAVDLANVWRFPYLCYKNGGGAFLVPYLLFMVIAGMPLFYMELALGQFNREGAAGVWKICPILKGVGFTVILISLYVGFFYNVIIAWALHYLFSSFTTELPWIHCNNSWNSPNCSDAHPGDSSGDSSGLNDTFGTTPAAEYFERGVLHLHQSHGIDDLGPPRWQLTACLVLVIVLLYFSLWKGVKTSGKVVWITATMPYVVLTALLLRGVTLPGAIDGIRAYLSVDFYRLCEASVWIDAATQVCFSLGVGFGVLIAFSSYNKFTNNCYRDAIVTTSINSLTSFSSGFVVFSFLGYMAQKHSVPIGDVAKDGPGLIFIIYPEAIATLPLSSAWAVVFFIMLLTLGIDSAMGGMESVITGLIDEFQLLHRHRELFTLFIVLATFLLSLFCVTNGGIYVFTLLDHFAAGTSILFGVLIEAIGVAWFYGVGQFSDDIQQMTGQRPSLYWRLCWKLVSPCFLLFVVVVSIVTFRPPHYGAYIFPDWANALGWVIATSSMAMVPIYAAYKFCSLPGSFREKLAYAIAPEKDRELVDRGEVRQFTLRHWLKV
# Outline: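 Cell-free radioligand binding to extracted human DAT protein, read 1 h after dosing by filter-based scintillation counting. Loss of specific binding scored against DMSO baseline; primary screen in duplicate at 25 uM, actives then run in concentration series.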
# [8] = CEETOX_H295R_ESTRADIOL: CeeTox H295R High-throughput Steroidogenesis Assay for Estradiol (AID 2283440); conditions: actives raise or lower the signal;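 also: estradiol secreted into medium quantified by LC-MS/MS after dansyl derivatisation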
# Outline: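 Readout is estradiol in conditioned medium, quantified by reverse-phase HPLC-MS/MS against a 7-point standard curve. Cells: H295R, forskolin-stimulated, then dosed 48 h in 0.1% DMSO; activity fitted in both directions relative to DMSO.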
# [9] = CEETOX_H295R_ESTRONE: CeeTox H295R High-throughput Steroidogenesis Assay for Estrone (AID 2283441); conditions: actives raise or lower the signal;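 also: estrone secreted into medium measured by LC-MS/MS after dansyl derivatization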;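 as to AC50: human adrenal H295R cells prestimulated with forskolin for two days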
# Outline: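 H295R cells; 48 h forskolin (10 uM) prestimulation; 48 h compound exposure, 0.1% DMSO final. Medium estrone: MTBE extraction, dansyl derivatization, HPLC-MS/MS. Bidirectional fit vs DMSO.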
# [10] = CCTE_Shafer_MEA_acute_spike_number: CCTE's Neural Acute Assay for Total Number of Spikes, Shafer Lab (AID 2284008);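 as to AC50: curve fitted for decrease in spike count so AC50 reflects inhibitors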
# Outline: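 Using an adaptive detector set to 8x rms noise, spikes were counted in 40-min windows before and after compound addition (0.03-40 uM) to rat cortical networks at 37 C; the well-level change from baseline was analysed relative to DMSO.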
# [11] = CCTE_Shafer_MEA_acute_firing_rate_mean: CCTE's Neural Acute Assay for Mean Firing Rate, Shafer Lab (AID 2284009);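 also: analyzed for loss of signal so actives lower firing rate relative to DMSO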
# Outline: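 Read-out: well-mean spike rate (spikes/recording length/electrodes), % change from 40 min pre-dose baseline to 40 min with compound. Rat cortical cultures, DIV 13 or 15, 37 C; 0.03-40 uM; DMSO as negative control.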
# [12] = CCTE_Shafer_MEA_acute_burst_number: CCTE's Neural Acute Assay for Single-Electrode Bursts, Shafer Lab (AID 2284013)
# Outline: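 Rat cortical cultures, DIV 13/15; 40 min baseline, then 40 min with compound 0.03-40 uM, 37 C. Spikes: 300-5000 Hz band-pass, threshold 8x rms noise. Readout = % change in single-electrode bursts vs baseline, loss-of-signal fit.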
# [13] = CCTE_Shafer_MEA_acute_per_network_burst_spike_number_mean: CCTE's Neural Acute Assay for Average Number of Spikes in a Network Burst, Shafer Lab (AID 2284019);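 as to AC50: curve fitted for loss of signal so actives reduce spikes per network burst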
# Outline: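 Primary rat cortical neurons on 16-electrode MEA wells, DIV 13 or 15, 37 C; 40-min baseline then 40-min recording with compound (0.03-40 uM). Spikes per network burst (total spikes/number of bursts) expressed as percent change from baseline, DMSO reference.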
# [14] = CCTE_Shafer_MEA_acute_per_network_burst_spike_number_std: CCTE's Neural Acute Assay for Standard Deviation of Number of Spikes in a Network Burst, Shafer Lab (AID 2284020);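 also: fitted for decrease in spike-number SD versus DMSO so actives lower it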
# Outline: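 Primary rat cortical neurons on 48-well MEAs (16 electrodes/well) recorded at DIV 13 or 15: 40-min baseline, then 40 min with compound (0.03-40 uM), 37 C. Value is percent change in SD of spikes per network burst, relative to DMSO.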
# [15] = CCTE_Shafer_MEA_acute_network_burst_percentage: CCTE's Neural Acute Assay for Percentage of Network Bursts, Shafer Lab (AID 2284022);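 also: curves fitted for loss so actives lower network burst percentage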
# Outline: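 On DIV 13 or 15, at least three wells of rat cortical neurons per compound are dosed at 0.03-40 uM. Spontaneous firing is detected at 8x rms noise for 40 min before and after dosing at 37 C. The percent change in network-burst spike share is reported.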
# [16] = CCTE_Deisenroth_5AR_NBTE_donor: CCTE's 5alpha-reductase NanoBRET Target Engagement Assay […], Deisenroth Lab (AID 2284319); conditions: actives raise or lower the signal
# Outline: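 In this secondary endpoint, donor luminescence from SRD5A2-NanoLuc in transfected HEK293T flags artifacts. Test chemical (10 nM - 29.9 uM) is present five hours, tracer the last two; mock-tracer wells run plate-matched; data fitted bidirectionally against DMSO.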
# SRD5A2 (gene 6716) = experiment: CCTE_Deisenroth_5AR_NBTE_ratio: CCTE's 5alpha-reductase NanoBRET Target Engagement Assay - Ratio, Deisenroth Lab (AID 2284322); conditions: actives raise or lower the signal
# Outline: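 Reverse-transfect HEK293T with pNLF1-C-SRD5A2, express 20 h. Pre-incubate cells with chemical 3 h (8-point series, 10 nM - 29.9 uM, duplicate). Add testosterone tracer, 2 h more. Add substrate/inhibitor, read donor and acceptor emission.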
# [17] = target: Nucleoli Translocation, AR (gene 367) (UniProt P10275); experiment: UPITT_HCI_U2OS_AR_TIF2_Nucleoli_Antagonist: University of Pittsburgh U2OS Androgen Receptor-Transcriptional Intermediary Factor 2 (AR-TIF2) Antagonism High Content Imaging Assay for Nucleoli Translocation (AID 2283997; active = hit-call score of the fitted dose curve at least 0.9, where 1 is the maximum)
# Sequence of Nucleoli Translocation, AR (gene 367) (P10275 whole entry, looked up): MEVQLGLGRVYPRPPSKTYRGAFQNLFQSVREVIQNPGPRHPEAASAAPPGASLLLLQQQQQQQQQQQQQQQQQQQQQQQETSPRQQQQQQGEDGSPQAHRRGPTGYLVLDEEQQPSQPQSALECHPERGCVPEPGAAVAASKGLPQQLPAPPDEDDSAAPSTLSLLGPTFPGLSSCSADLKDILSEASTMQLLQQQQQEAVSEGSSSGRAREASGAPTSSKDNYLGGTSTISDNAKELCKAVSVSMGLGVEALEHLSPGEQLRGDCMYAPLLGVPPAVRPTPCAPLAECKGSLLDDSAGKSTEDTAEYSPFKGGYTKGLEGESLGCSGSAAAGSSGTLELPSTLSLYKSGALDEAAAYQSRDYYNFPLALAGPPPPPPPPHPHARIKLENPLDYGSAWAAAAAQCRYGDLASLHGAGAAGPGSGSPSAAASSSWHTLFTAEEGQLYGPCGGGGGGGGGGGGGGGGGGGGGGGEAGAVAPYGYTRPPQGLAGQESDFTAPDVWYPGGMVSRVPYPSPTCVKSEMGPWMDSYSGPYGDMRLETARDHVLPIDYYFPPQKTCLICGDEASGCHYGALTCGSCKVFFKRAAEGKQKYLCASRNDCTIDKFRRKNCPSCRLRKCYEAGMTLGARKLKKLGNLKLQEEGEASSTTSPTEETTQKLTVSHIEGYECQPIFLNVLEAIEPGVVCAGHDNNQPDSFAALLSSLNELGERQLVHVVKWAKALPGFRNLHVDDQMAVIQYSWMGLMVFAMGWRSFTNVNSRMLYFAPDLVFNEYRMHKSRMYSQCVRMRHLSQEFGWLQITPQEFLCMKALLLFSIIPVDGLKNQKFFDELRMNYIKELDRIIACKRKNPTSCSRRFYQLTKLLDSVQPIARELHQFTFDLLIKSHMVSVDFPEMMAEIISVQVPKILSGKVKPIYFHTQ
# Outline: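 U2OS cells expressing RFP-tagged human AR and GFP-tagged TIF2 were imaged by high-content fluorescence microscopy for red AR signal in the nucleolar region. Compounds were screened at 20 uM final (0.2% DMSO), with activity fitted relative to DHT as baseline.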
# [18] = target: Ratio of Nucleoli Translocation and Cytoplasm, AR (gene 367) (UniProt P10275); experiment: UPITT_HCI_U2OS_AR_TIF2_Nucleoli_Cytoplasm_Ratio_Agonist: University of Pittsburgh U2OS Androgen Receptor-Transcriptional Intermediary Factor 2 (AR-TIF2) Agonism High Content Imaging Assay for Ratio of Nucleoli Translocation and Cytoplasm (AID 2284000; active = hit-call score of the fitted dose curve at least 0.9, where 1 is the maximum;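 also: hits raise the red nucleolar to cytoplasm ratio above vehicle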)
# Sequence of Ratio of Nucleoli Translocation and Cytoplasm, AR (gene 367) (P10275 whole entry, looked up): as above
# Outline: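 U2OS cells expressing RFP-tagged human AR and GFP-tagged TIF2 were imaged by high-content fluorescence microscopy. The endpoint is the ratio of nucleolar to cytoplasmic red fluorescence, fitted for gain of signal relative to DMSO. Concentration-response spanned 0.195 to 50 uM final (0.5% DMSO).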
# [19] = target: human Matrix Metalloproteinase-9 (MMP9), MMP9 (gene 4318) (UniProt P14780); experiment: NVS_ENZ_hMMP9: NovaScreen (NVS) Enzymatic Assay for human Matrix Metalloproteinase-9 (MMP9) (AID 2283190; active = hit-call score of the fitted dose curve at least 0.9, where 1 is the maximum;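 also: cell-free recombinant MMP9 protease activity read by fluorescent substrate signal; active means inhibition seen as loss of fluorescence signal versus DMSO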)
# Sequence of human Matrix Metalloproteinase-9 (MMP9), MMP9 (gene 4318) (P14780 whole entry, looked up): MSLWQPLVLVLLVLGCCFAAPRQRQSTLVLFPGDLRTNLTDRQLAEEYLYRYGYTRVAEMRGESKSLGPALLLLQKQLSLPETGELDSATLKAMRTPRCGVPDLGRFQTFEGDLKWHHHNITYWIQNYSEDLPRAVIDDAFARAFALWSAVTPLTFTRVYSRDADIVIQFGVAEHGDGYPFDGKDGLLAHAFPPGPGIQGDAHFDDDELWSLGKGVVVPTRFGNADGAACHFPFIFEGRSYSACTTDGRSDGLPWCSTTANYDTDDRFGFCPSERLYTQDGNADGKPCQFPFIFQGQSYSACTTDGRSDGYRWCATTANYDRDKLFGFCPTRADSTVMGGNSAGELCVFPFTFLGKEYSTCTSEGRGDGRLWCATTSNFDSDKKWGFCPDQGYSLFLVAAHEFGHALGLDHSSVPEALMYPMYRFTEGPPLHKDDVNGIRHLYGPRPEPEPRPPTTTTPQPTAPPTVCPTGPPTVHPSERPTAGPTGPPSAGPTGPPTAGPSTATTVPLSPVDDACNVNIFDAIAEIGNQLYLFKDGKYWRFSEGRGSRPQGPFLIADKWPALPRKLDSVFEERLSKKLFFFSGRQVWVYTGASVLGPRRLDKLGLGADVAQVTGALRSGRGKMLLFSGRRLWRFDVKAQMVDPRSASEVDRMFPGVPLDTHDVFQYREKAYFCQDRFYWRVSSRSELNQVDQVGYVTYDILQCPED
# Outline: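 Screening concentration 25 uM, duplicate wells, then dose series for confirmation. Cell-free enzymatic reaction measured by fluorescence intensity 1 h post-dosing; decreased signal versus DMSO taken as activity.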
smiles,measurement,setting,value
c1ccc(P(c2ccccc2)c2ccccc2)cc1,outcome,[1],inactive
same,outcome,[2],inactive
same,AC50,[3],60.6 µM (active)
same,AC50,[4],64.4 µM (active)
same,AC50,[5],84.1 µM (active)
same,AC50,[6],17 µM (active)
CC(C)(C)C(O)C(Oc1ccc(-c2ccccc2)cc1)n1cncn1 (configuration not stated),AC50,[7],13.4 µM (active)
same,outcome,[8],inactive
same,outcome,[9],inactive
Oc1ccc(C2(c3ccc(O)cc3)c3ccccc3-c3ccccc32)cc1,outcome,[1],inactive
same,AC50,[10],0.00882 µM (active)
same,AC50,[11],0.00883 µM (active)
same,AC50,[12],0.0359 µM (active)
same,outcome,[13],inactive
same,AC50,[14],23.1 µM (active)
same,AC50,[15],26.4 µM (active)
CCCCCCCCCCCCCCCC[N+](C)(C)C,AC50,[16],16.3 µM (active)
same,outcome,SRD5A2 (gene 6716),inactive
O=[N+]([O-])c1cc(C(F)(F)F)c(Cl)c([N+](=O)[O-])c1Cl,outcome,[1],inactive
CCCC=NO,outcome,[2],inactive
same,outcome,[3],inactive
same,outcome,[4],inactive
same,outcome,[5],inactive
same,outcome,[6],inactive
Cc1ccc(OP(=O)(Oc2ccc(C)cc2)Oc2ccc(C)cc2)cc1 (tested in a mixture with another compound),AC50,[10],4.2 µM (active)
same,AC50,[11],4.2 µM (active)
same,AC50,[12],3.7 µM (active)
same,AC50,[13],3.4 µM (active)
same,AC50,[14],3.32 µM (active)
same,AC50,[15],7.23 µM (active)
COc1cc(OC)nc(Oc2cccc(Oc3nc(OC)cc(OC)n3)c2C(=O)O)n1,outcome,[17],inactive
CN(C)N,outcome,[17],inactive
same,outcome,[18],inactive
COc1ccc(CO)cc1,outcome,[10],inactive
same,outcome,[11],inactive
same,outcome,[12],inactive
same,AC50,[13],25.4 µM (active)
same,outcome,[14],inactive
same,outcome,[15],inactive
Oc1cc(Cl)ccc1Cl,outcome,[16],inactive
same,outcome,SRD5A2 (gene 6716),inactive
CC(C)c1ccc(O)cc1,outcome,[16],inactive
same,outcome,SRD5A2 (gene 6716),inactive
N#Cc1cccc(C#N)c1,AC50,[19],7.24 µM (active)
C=CC(=O)OCC(CC)CCCC (configuration not stated),outcome,[16],inactive
same,outcome,SRD5A2 (gene 6716),inactive
Clc1ccc(-c2ccccc2)cc1,outcome,[7],inactive
O=CNC(N1CCN(C(NC=O)C(Cl)(Cl)Cl)CC1)C(Cl)(Cl)Cl (configuration not stated),outcome,[2],inactive
same,outcome,[3],inactive
same,outcome,[4],inactive
same,outcome,[5],inactive
same,outcome,[6],inactive
same,outcome,[8],inactive
same,outcome,[9],inactive
same,outcome,[17],inactive
same,outcome,[18],inactive
Cc1cc(C)c(C2=C(OC(=O)CC(C)(C)C)C3(CCCC3)OC2=O)c(C)c1,outcome,[2],inactive
same,outcome,[3],inactive
same,outcome,[4],inactive
same,outcome,[5],inactive
same,outcome,[6],inactive
same,outcome,[8],inactive
same,AC50,[9],20.7 µM (active)
O=[N+]([O-])O,AC50,[10],0.0886 µM (active)
same,outcome,[10],inactive
same,AC50,[11],0.0885 µM (active)
same,outcome,[11],inactive
same,AC50,[12],0.189 µM (active)
same,outcome,[12],inactive
same,AC50,[13],0.003 µM (active)
same,outcome,[13],inactive
same,AC50,[14],0.003 µM (active)
same,outcome,[14],inactive
same,AC50,[15],0.0386 µM (active)
same,outcome,[15],inactive
O=P(O)(Oc1ccccc1)Oc1ccccc1,outcome,[2],inactive
same,outcome,[3],inactive
same,outcome,[4],inactive
same,outcome,[5],inactive
same,outcome,[6],inactive
same,outcome,[16],inactive
same,outcome,SRD5A2 (gene 6716),inactive
C[C@]12CC[C@H](O)C[C@H]1CC[C@@H]1[C@@H]2C[C@@H](O)[C@]2(C)[C@@H](C3=CC(=O)OC3)CC[C@]12O,AC50,[7],40.9 µM (active)
C[N+](=O)[O-],AC50,[19],1.45 µM (active)
CCOP(=O)(OCC)OCC,AC50,[19],5.9 µM (active)
CC(C)(c1cc(Cl)c(O)c(Cl)c1)c1cc(Cl)c(O)c(Cl)c1,outcome,[7],inactive
O=[N+]([O-])C=Cc1ccccc1,AC50,[7],25 µM (active)
O=C1C(Cl)=C(Cl)C(=O)C(Cl)=C1Cl,outcome,[1],inactive
CC=Cc1ccc2c(c1)OCO2,AC50,[19],5.42 µM (active)
COc1cc(OC)c(OC)cc1C=O,outcome,[1],inactive
CN(C)CCC#N,AC50,[19],9.19 µM (active)
CC(C)CCCCCCCOC(=O)c1ccccc1C(=O)OCCCCCCCC(C)C,AC50,[19],10.9 µM (active)
c1ccc(Nc2ccc3ccccc3c2)cc1,AC50,[7],13 µM (active)
same,outcome,[8],inactive
same,outcome,[9],inactive
c1ccc2c(c1)CCCC2,outcome,[2],inactive
same,outcome,[3],inactive
same,outcome,[4],inactive
same,outcome,[5],inactive
same,outcome,[6],inactive
same,outcome,[17],inactive
same,outcome,[18],inactive
CNC(=O)Oc1cc(C)c(SC)c(C)c1,outcome,[8],inactive
same,outcome,[9],inactive
same,AC50,[17],24 µM (active) and 26.6 µM (active)
same,AC50,[18],71.1 µM (active)
same,outcome,[18],inactive
